Our source for the GFP signal change (wild-type ribosome), OD600 change and RFP signal change values is PubChem BioAssay AID720706 (Broad Institute, 2013).

The structures appear in SMILES notation. Values joined by “and” are separate entries in the source; they are usually repeats but may differ in a detail not shown here. Equal values may be shown once. The whole screen tested about 350,000 compounds, of which about 5,500 (1.6%) were called active.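 The calls were made as follows: active = significant combined selectivity score with lowered wild-type GFP, culture density cut under 30%, mutant RFP and density less affected; inactive = any of these conditions unmet.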 This excerpt belongs to a sample that is enriched for actives.

A short description of this test: reduced GFP signal of wild-type E. coli, primary screen, bacterial rRNA inhibitor project, GFP/RFP fluorescence, OD600, single point (AID 720706). Conditions: E. coli WT GFP vs humanized-ribosome RFP mutants, 24 h; GFP signal change (wild-type ribosome): stronger effect = lower value, DMSO median 0, no signal -100; OD600 change: measured here: OD600 growth, DMSO median 0, no signal -100; RFP signal change: measured here: RFP humanized mutant strains, DMSO median 0, no signal -100, concentration not given here.
`COC(=O)c1cc2c(N)c(C(=O)c3ccc(Cl)cc3)sc2nc1C(OC)OC`: the GFP signal change (wild-type ribosome) was 19.9% (inactive), the OD600 change is 8.88% and the RFP signal change is 2.24%.

Turning to `COc1ccc2c3c([nH]c2c1)[C@@H](CO)N(C(=O)c1ccccc1)CC31CCN(C(=O)Nc2cccc(F)c2)CC1`, the GFP signal change (wild-type ribosome) is -4.87% (inactive), the OD600 change is -13.4% and the RFP signal change is 1.11%.

Regarding `COCC#Cc1ccc2c(c1)O[C@H](CN(C)Cc1ccc3c(c1)OCO3)[C@H](C)CN([C@H](C)CO)S2(=O)=O`, the GFP signal change (wild-type ribosome) was -2.4% (inactive), the OD600 change was -9.34% and the RFP signal change was -0.135%.

Take `Cc1cccc(NS(=O)(=O)c2ccc(-c3cnc(C4CC4)o3)cc2)c1`: the GFP signal change (wild-type ribosome) is -8.12% (inactive), the OD600 change worked out at -53.1% and the RFP signal change is 16.8%.

As to `COc1ccc(NC(=O)Nc2ccc3c(c2)C(=O)N([C@@H](C)CO)C[C@@H](C)[C@@H](CN(C)Cc2ccncc2)OCCCC[C@@H](C)O3)cc1`, the GFP signal change (wild-type ribosome) is -3.01% (inactive), the OD600 change is -5.38% and the RFP signal change was 9.15%.

With `CCn1c2ccccc2c2cc(NC(=O)COC(=O)c3cc(S(=O)(=O)N4CCCCC4)ccc3Cl)ccc21`, the GFP signal change (wild-type ribosome) is 10.5% (inactive), the OD600 change is 8.82% and the RFP signal change was 4.22%.

Turning to `CCC(=O)N1[C@@H](CO)[C@@H](c2ccccc2)C12CN(C(=O)Cc1ccccc1)C2`, the GFP signal change (wild-type ribosome) was 2.16% (inactive), the OD600 change was 3.77% and the RFP signal change was found to be -0.755%.

In the case of `C[C@@H]1CCCCO[C@H](CN(C)Cc2ccc(C(=O)Nc3ccccc3N)cc2)[C@H](C)CN([C@H](C)CO)C(=O)c2cc(N(C)C)ccc2O1`, the GFP signal change (wild-type ribosome) was 4.58% (inactive), the OD600 change is 1.72% and the RFP signal change is 2.24%.

With `COc1ccc(C(=O)NC2CCN(C(=O)Nc3ccc(F)cc3)CC2)cc1`, the GFP signal change (wild-type ribosome) is 3.88% (inactive), the OD600 change is 11.7% and the RFP signal change is -0.144%.

For `CC(CN1CCOCC1)OC(=O)c1ccc(C(C)(C)C)cc1` (stereo not given), the GFP signal change (wild-type ribosome) was -5.42% (inactive), the OD600 change is -0.13% and the RFP signal change was 2.33%.

Consider `CCc1cc(C(=O)OC)c(NC(=O)CC2Sc3ccc(C(F)(F)F)cc3NC2=O)s1` (stereo not given), for which the GFP signal change (wild-type ribosome) was 0.188% (inactive), the OD600 change is 4.88% and the RFP signal change was -2.55%.

Turning to `CCCC#Cc1cnc2c(c1)C(=O)N([C@H](C)CO)C[C@@H](C)[C@@H](CN(C)C(=O)Nc1ccccc1OC)O2`, the GFP signal change (wild-type ribosome) was 4.88% (inactive), the OD600 change was determined as 7.2% and the RFP signal change was -1.58%.

In the case of `Cc1ccc(C(=O)OCC(=O)NCc2cc(C)c(O)c(C)c2)cc1S(=O)(=O)N1CCCCC1`, the GFP signal change (wild-type ribosome) was -24.5% (active), the OD600 change came out at -17% and the RFP signal change was determined as -2.51%.

`COc1ccc(-n2c(SCC(=O)NCc3ccco3)nnc2-c2c[nH]c3ccccc23)cc1`: the GFP signal change (wild-type ribosome) was -0.435% (inactive), the OD600 change was found to be -16.1% and the RFP signal change is 3.4%.

`COc1ccc(-c2cc(C(=O)N3CCN(Cc4ccc5c(c4)OCO5)CC3)on2)cc1OC`: the GFP signal change (wild-type ribosome) was -30.2% (active), the OD600 change is -22.1% and the RFP signal change is 4.69%.

On to `COCC(=O)N(C)C[C@H]1[C@@H](c2ccccc2)[C@H](CO)N1C(=O)Cc1ccncc1`, for which the GFP signal change (wild-type ribosome) is 4.17% (inactive), the OD600 change was determined as 8.74% and the RFP signal change is 0.341%.

With `CCOC(=O)CSC1=C(C#N)C(c2ccco2)C(C(=O)OCc2ccccc2)=C(C)N1` (stereo not given), the GFP signal change (wild-type ribosome) is -26.5% (active), the OD600 change was -14.3% and the RFP signal change was -3.21%.

Turning to `Cc1noc(C)c1S(=O)(=O)Nc1ccc2c(c1)CC(=O)N([C@H](C)CO)C[C@@H](C)[C@@H](CN(C)Cc1ccncc1)O2`, the GFP signal change (wild-type ribosome) was -1.08% (inactive), the OD600 change was 6.97% and the RFP signal change is 0.021%.

Regarding `COC(=O)c1cc(OC)ccc1-c1ccc(OC)cc1`, the GFP signal change (wild-type ribosome) was -32.6% (active), the OD600 change was -15.3% and the RFP signal change was -6.08%.

Consider `COc1cccc(NC(=O)CN(C)C(=O)c2cc(C3CC3)nn2-c2ccccc2)c1`, for which the GFP signal change (wild-type ribosome) is -29.5% (inactive), the OD600 change was -27.8% and the RFP signal change came out at -7.04%.

As to `COc1ccc(NC(=O)Nc2ccc3c(c2)CC(=O)N([C@H](C)CO)C[C@H](C)[C@H](CN(C)S(=O)(=O)c2ccccc2)O3)cc1`, the GFP signal change (wild-type ribosome) was 0.245% (inactive), the OD600 change amounted to -2.9% and the RFP signal change was 0.358%.

Consider `CS(=O)(=O)N1CC2(C1)[C@H](c1ccccc1)[C@@H](CO)N2C(=O)c1ccccc1`, for which the GFP signal change (wild-type ribosome) is -2.24% (inactive), the OD600 change turned out to be 8.82% and the RFP signal change was -1.96%.

For `CCOc1ccc(-c2nc(N)ncc2-c2ccccc2OC)c(O)c1`, the GFP signal change (wild-type ribosome) is -28.9% (active), the OD600 change is -3.55% and the RFP signal change is -5.66%.

For the compound `CO[C@@H]1CN(C)C(=O)c2cc(NC(=O)NC3CCCCC3)ccc2OC[C@@H](C)N(C(C)=O)C[C@H]1C`, the GFP signal change (wild-type ribosome) was 1.07% (inactive), the OD600 change is 3.15% and the RFP signal change was -0.812%.

On to `C[C@@H]1CN(C)C(=O)c2cccc(N(C)C)c2O[C@H]1CN(C)S(C)(=O)=O`, for which the GFP signal change (wild-type ribosome) was 0.02% (inactive), the OD600 change is -2.43% and the RFP signal change is -4.17%.

`COc1ccc2c3c(n(C)c2c1)[C@H](CO)N(CC1CCCCC1)CC31CCN(Cc2nccs2)CC1`: the GFP signal change (wild-type ribosome) was 5.15% (inactive), the OD600 change is -34.3% and the RFP signal change stood at 21.2%.

As to `C/C=C/c1ccc([C@H]2[C@@H](CO)N(C(=O)Cc3ccncc3)[C@@H]2CNC(C)=O)cc1`, the GFP signal change (wild-type ribosome) was 1.54% (inactive), the OD600 change is 6.92% and the RFP signal change was -0.347%.

As to `COc1ccccc1-c1ccc([C@@H]2C[C@H]3[C@H](CON3C)CN2S(=O)(=O)c2cc(Cl)cc(Cl)c2)cc1`, the GFP signal change (wild-type ribosome) was 6.53% (inactive), the OD600 change worked out at 14.8% and the RFP signal change was -4.58%.

Consider `C[C@H]1CN([C@@H](C)CO)C(=O)CCCn2nncc2CO[C@@H]1CN(C)C(=O)Nc1ccc(N2CCN(C)CC2)cc1`, for which the GFP signal change (wild-type ribosome) is 22.4% (inactive) and -1.77% (inactive); the OD600 change is 13.6% and 7.97%; the RFP signal change is 3.72% and -0.742%.

As for `O=C(C[C@@H]1CC[C@H]2[C@@H](COC[C@@H](O)CN2C(=O)c2ccc3c(c2)OCO3)O1)NC1Cc2ccccc2C1`, the GFP signal change (wild-type ribosome) is 1.47% (inactive), the OD600 change is -6.88% and the RFP signal change is -0.618%.
